Screening results from PubChem.
TbPYK inhibitor = T. brucei pyruvate kinase inhibition. Potency, µM (highest dose often 76.8 µM), without a hit: at the highest dose activity, negative = inhibition, usual class: inhibitors. 410,000 compounds, 0.12% hits. TbPYK enzyme, Kinase-Glo Plus ATP luminescence, 45 min. Q57TT1; note: potency is the fitted concentration of half-maximal effect; nearly all actives have a fitted effect of over 50% in size
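TbPYK + substrate in 50 mM TEA pH 7.2, 100 mM KCl, 10 mM MgCl2, 0.05% BSA, 0.01% Tween-20; cpd pinned; ADP 130 uM final; 45 min RT; Kinase-Glo Plus 10 min; luminescence endpoint.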
Sm TGR block = inhibitors of Schistosoma mansoni thioredoxin glutathione reductase. Q962Y6. purified TGR, DTNB reduction, TNB absorbance 405 nm. Potency, µM (titrated, usually from 114 µM), for the others: top-dose activity change, negative = inhibition, usual class: inhibitors. 360,000 compounds, 3% hits. AID 485364; note: potency is the fitted concentration of half-maximal effect; nearly all actives have a fitted effect of over 60% in size
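First, TGR (20 nM dispensed) and NADPH were mixed with compound. Second, a 15 min room-temperature incubation followed. Third, further NADPH and then DTNB were added to start the reaction. Finally, TNB absorbance was monitored kinetically.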
Giardia FBPA inh = blocks Giardia fructose-bisphosphate aldolase activity; AID 2451; purified Giardia FBPA; 290,000 compounds, 0.71% hits; A8B2U2; Potency, µM (top dose mostly 59.6 µM), without a hit: at the top dose activity, negative = inhibition, hits mostly inhibitors; note: potency is the fitted concentration of half-maximal effect; nearly all actives have a fitted effect of over 55% in size
Target sequence (A8B2U2 whole entry, looked up): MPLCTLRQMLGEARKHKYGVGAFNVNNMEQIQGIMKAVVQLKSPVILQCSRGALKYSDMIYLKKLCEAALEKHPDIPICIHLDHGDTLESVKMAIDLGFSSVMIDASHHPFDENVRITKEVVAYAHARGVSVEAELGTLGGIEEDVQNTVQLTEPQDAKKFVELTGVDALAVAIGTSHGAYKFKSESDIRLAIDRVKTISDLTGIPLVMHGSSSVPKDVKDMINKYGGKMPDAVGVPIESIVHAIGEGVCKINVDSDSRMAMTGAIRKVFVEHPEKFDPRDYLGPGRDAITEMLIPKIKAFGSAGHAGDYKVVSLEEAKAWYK
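Giardia FBPA (40 nM reagent) was preincubated 10 min at RT with compound (up to 57.5 uM final), then substrate plus GAPDH/TPI/NAD/arsenate coupling system with diaphorase/resazurin was added; resorufin fluorescence (525/598 nm) was read after 20 min.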
FMDV inh = foot and mouth disease virus antiviral activity | FMDV antiviral cell-based qHTS | Potency, µM (titrated, usually from 57.9 µM), for the others: at the top dose activity change, negative = inhibition, actives largely listed as inhibitors | 410,000 compounds, 1.2% hits | AID 1159524; calls by dose curve; tested in HEK293T cells; note: read-out not given here; potency is the fitted concentration of half-maximal effect; nearly all actives have a fitted effect of over 45% in size
RE007 growth inh = less growth of the S. pombe RE007 Vpr strain. S. pombe RE007 Vpr strain, BacTiter-Glo ATP luminescence, 24 h. Potency, µM (top dose mostly 92.2 µM), for inactives: at the top dose activity change, negative = less growth, hits mostly inhibitors. 360,000 compounds, 0.21% hits; active = well fitted falling curve with a large enough effect; inconclusive = small, poorly fitted or top-dose-only effect; inactive = no such curve, though single readings can be large or run the other way; note: potency is the fitted concentration of half-maximal effect; nearly all actives have a fitted effect of over 50% in size
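Fission yeast RE007 carrying one integrated HIV-1 vpr copy, seeded at OD 0.01 in PMG+AL medium with 23 nL pinned compound. Grown 24 h at 30 degrees; viability read by BacTiter-Glo luminescence after 5 min.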
HCMV inh = human cytomegalovirus inhibition; HFF cells, HCMV-luciferase reporter, 72 h; stronger effect = lower value; activity change, negative = inhibition, % at 57.5 µM; 410,000 compounds, 4.5% hits; AID 1259415; in the data active = activity change below about -60%; inconclusive = no clear call, values can overlap the other calls; inactive = above about -39%
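Cell-based, HFFs, 1000 cells/well, 16 h 37C; cpds in DMSO + HCMV-luc, MOI 1 PFU/cell; 72 h 37C; OneGlo luminescence after 5 min RT; norm. to buffer vs Salinomycin 10uM.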
* marks the source's active call; other numbers are inactive results; ? = inconclusive; nt = no result given; [ ] = remark or other dose. The list is not random: actives were taken first. Their share in the collection is about 7.7%. Unless noted, calls come from the whole dose curve; as a rule, active = well fitted curve in the direction sought with a large enough effect; inconclusive = small, poorly fitted or top-dose-only effect, or another doubt; inactive = no such curve, though single readings can be large; an effect the other way counts as inactive or inconclusive. % is set by controls: 0 for no effect and ±100 for the full control effect.

SMILES	TbPYK inhibitor	Sm TGR block	Giardia FBPA inh	FMDV inh	RE007 growth inh	HCMV inh
Cc1noc(C)c1CSCC(=O)N1CCN(c2ccc(F)cc2)CC1	1.6%	-8.2%	0.9%	?	-13.8%	-60.3*
Cc1ccc(S(=O)(=O)N2[C@H](c3cccc(Cl)c3)CC(=O)[C@@H]3CN(S(=O)(=O)c4ccccc4C)[C@H](c4ccc(Cl)cc4)C[C@@H]32)cc1	-0.1%	nt	nt	?	-6.1%	-83.1*
CC[C@@H](C)CCCCC(=O)N[C@H](CCN)C(=O)N[C@@H](C(=O)N[C@H](CCN)C(=O)N[C@@H]1CCNC(=O)C([C@@H](C)O)NC(=O)[C@@H](CCN)NC(=O)[C@@H](CCN)NC(=O)[C@@H](CC(C)C)NC(=O)[C@@H](Cc2ccccc2)NC(=O)[C@@H](CCN)NC1=O)[C@@H](C)O (stereo partly specified)	nt	nt	nt	-1.7%	nt	nt
Cn1c(-c2cccc(C(F)(F)F)c2)cc2cnc(Nc3ccc4c(c3)OCCO4)cc21	nt	nt	nt	nt	nt	18.0
CC(C)Cn1c(=O)c2ccccc2n2c(CCC(=O)NC(C)c3ccccc3)nnc12 (stereo unspecified)	-4.0%	4.8%	nt	-9.4%	nt	?
Cc1onc(-c2ccccc2)c1C(=O)Nc1ncc([N+](=O)[O-])s1	-10.8%	-2.6%	nt	?	-9.3%	-95.5*
COc1ccccc1N1CCN(C(=O)c2nn(-c3ccc(C)cc3)c(=O)n(C)c2=O)CC1	-5.4%	-6.5%	nt	5.8%	nt	8.7
CC1(C2CCN(Cc3c[nH]c4ccccc34)CC2)NC(=O)N(CCN2CCOCC2)C1=O (stereo unspecified)	nt	nt	nt	-14.4%	nt	nt
CCOc1ccc(C2SCC(=O)Nc3c2c(=O)[nH]n3C2CCCCCC2)cc1 (stereo unspecified)	-9.8%	-25.9%	7.9%	-27.4%	5.2%	27.8
COc1cc(C2c3cc4c(cc3OC(C)(N3CCCC3)C2C)OCO4)cc(OC)c1OC (stereo unspecified)	-3.1%	nt	nt	-3.7%	-8.5%	-68.0*
CC(C)CC(=O)/C(=C/c1ccc(N(C)C)cc1)n1cncn1	-13.7%	3.9%	-1.1%	-1.0%	-3.7%	-60.3*
Cc1cccc(N2C(=O)NC(=O)/C(=C/c3ccc([N+](=O)[O-])o3)C2=O)c1	?	8.91µM*	?	-18.7%	nt	nt
Cc1nnc2n(C3CCCCC3)c(=O)c3c4c(sc3n12)CCC4	nt	-25.4%	-5.1%	nt	nt	nt
CCCCc1c(-c2ccccc2OC)ncn1Cc1ccc(-c2ccccc2)cc1	-5.0%	nt	nt	28.2µM*	-0.6%	-22.4
CN(C(=O)OC(C)(C)C)c1ccc(-c2nc3ccccc3s2)cc1	-7.2%	nt	nt	100µM*	nt	-94.8*
CCCCCCC(=O)Nc1ccc(Cl)cn1	-3.6%	5.8%	1.6%	50.0%	-6.7%	-15.3
CN(C)c1ccc(NC(=O)CSCc2nc3c(nnn3Cc3ccc(F)cc3)c(=O)[nH]2)cc1	-16.3%	44.7µM*	?	-14.8%	-25.5%	nt
CCOc1ccccc1NC(=O)CN1C(=O)CC(c2ccc(OC)c(OC)c2)Sc2ccccc21 (stereo unspecified)	1.0%	-1.6%	nt	?	nt	1.3
COc1ccc(NC(=O)CS(=O)c2ccc(F)cc2)cc1 (stereo unspecified)	1.5%	3.3%	nt	16.9%	-0.9%	1.5
Cc1cccnc1N(C(=O)Nc1cccc(Cl)c1)C1=NCC(C)(C)S1	5.1%	-7.2%	0.6%	2.1%	-23.5%	-62.2*
COc1ccc(/C=C/C(=O)Nc2ccc3nc4c(c(Nc5ccc(OC)c(OC)c5)c3c2)CCCC4)cc1	1.8%	-10.8%	nt	-19.1%	nt	-98.8*
O=C(COC(=O)CCc1c[nH]c(=O)[nH]1)Nc1ccccc1	5.7%	39.8µM*	?	-3.1%	-4.1%	19.9
CCCCCCC(=O)Cc1cc(OC)c(OC)cc1C=C(C(=O)OCC)C(=O)OCC	nt	39.8µM*	-6.1%[12.9 µM]	nt	nt	nt
CCNC(=O)N1CCC(c2nc3ccccc3s2)CC1	7.6%	8.5%	4.5%	-7.5%	0.0%	-6.3
CCOC(=O)N1CCN(C(=O)CSCc2nc(-c3ccccc3F)oc2C)CC1	nt	6.1%	-0.1%	-27.6%	10.6%[3.69 µM]	-80.5*
COc1ccc(-c2cc(-c3nc4ccccn4c3NCc3ccccc3)ccc2OC)cc1	2.6%	nt	nt	3.55µM*	-3.5%	-79.3*
